# Values without a mark were called inactive. The list shows a part of the results. The source made the active and inactive calls.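 How the source made its calls, unless noted: active means inhibition above the mean plus 3 SD of solvent-only control wells, limit set per screening run (cut at about 16% in these data); inactive means the rest.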
# Columns and labels:
# [1] = blockers of IL-6 STAT3 signaling – U3A cells, luciferase, luminescence, confirmation (AID 1265;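 active means inhibition above the hit cutoff computed for the primary STAT3 screen, cut at about 44% in these data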;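 further: 0% = IL-6 plus DMSO and 100% = IL-6 plus nifuroxazide control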); conditions: IL-6 STAT3 luciferase reporter, at 5.7 µM, stronger effect = higher value, cell line lacks STAT1
# [2] = inhibition of TNF-alpha-driven NF-kB transcription – cell-based, HEK293T, luciferase, TNF-alpha stimulus, counter-screen for STAT3 inhibitor project, confirmation (AID 1308;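 active means inhibition above the mean of solvent-only control wells plus 3 SD, cutoff set per campaign, cut at about 13% in these data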;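 further: 0% = TNF-alpha with DMSO and 100% = TNF-alpha with MG high control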); conditions: HEK293T NF-kB luciferase reporter, TNF-alpha induced; at 5.7 µM; stronger effect = higher value
# [3] = inhibition of STAT1-driven transcription – cell-based, NIH 3T3, luciferase luminescence, IFN-gamma, counter-screen for STAT3 inhibitor project, confirmation (AID 1317); conditions: NIH 3T3 STAT1-luciferase reporter, IFN-gamma induced, at 5.7 µM, stronger effect = higher value;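 further: 0% = DMSO with IFN-gamma and 100% = nifuroxazide control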
# [4] = target: Oxysterols receptor LXR-beta (Homo sapiens) (UniProt P55055); assay: nonspecific reporter activation via LXR – cell-based, luminescence, HEK293, H. contortus campaign, counter-screen for hcDAF-12 agonist project, confirmation (AID 743027;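 active means mean percent activation of the reporter above a cutoff set as the average over tested compounds plus their standard deviation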); conditions: HEK293 Gal4-LXR tk-luc reporter, 24 h, at 6.8 µM, stronger effect = higher value, normalized: DMSO 0%, positive control 100%
# Oxysterols receptor LXR-beta (Homo sapiens), sequence (P55055 whole entry, looked up, the tested form may be a part): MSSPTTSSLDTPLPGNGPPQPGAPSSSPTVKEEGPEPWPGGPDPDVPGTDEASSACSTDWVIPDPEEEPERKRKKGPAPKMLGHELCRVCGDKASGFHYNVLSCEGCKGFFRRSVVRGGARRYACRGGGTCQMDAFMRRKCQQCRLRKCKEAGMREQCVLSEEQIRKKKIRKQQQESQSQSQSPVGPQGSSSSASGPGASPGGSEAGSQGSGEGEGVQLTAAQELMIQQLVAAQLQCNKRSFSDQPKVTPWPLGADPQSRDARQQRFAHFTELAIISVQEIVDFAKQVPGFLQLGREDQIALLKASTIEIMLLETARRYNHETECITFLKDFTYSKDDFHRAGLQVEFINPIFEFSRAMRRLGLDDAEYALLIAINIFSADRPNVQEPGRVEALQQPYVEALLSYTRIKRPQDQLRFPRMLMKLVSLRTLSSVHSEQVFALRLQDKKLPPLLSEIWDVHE
# [5] = test system: Nuclear hormone receptor DAF-12 (Haemonchus contortus); assay: hcDAF-12 luciferase reporter activation, retest – cell-based, luminescence, HEK293, lit1-tk-luc, triplicate, confirmation (AID 743032;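 active means mean activation across triplicate tests above the threshold derived from the earlier primary screen, cut at about 5.5% in these data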;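 further: 0% = DMSO only wells and 100% = 3 µM Δ7-dafachronic acid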); conditions: HEK293 hcDAF-12 lit1-tk-luc reporter, at 6.8 µM, stronger effect = higher value, % of Δ7-dafachronic acid response
# [6] = test system: DAF-12 nuclear receptor (Heterodera glycines), GAL4-LBD fusion; assay: hgDAF-12 GAL4 fusion reporter activation, retest – cell-based, luminescence, HEK293, GAL4-LBD fusion, confirmation (AID 743050;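 active means mean activation over triplicate wells above the hit cutoff derived from the earlier primary screen, cut at about 11% in these data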;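 further: 0% = DMSO low control and 100% = 2 mM sodium butyrate high control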); conditions: HEK293 GAL4-hgDAF12 luciferase reporter, agonist mode; at 6.8 µM; stronger effect = higher value; percent of butyrate response
# [7] = target: Oxysterols receptor LXR-beta (Homo sapiens) (UniProt P55055); assay: nonspecific reporter activation via LXR – cell-based, luminescence, HEK293, H. glycines campaign, counter-screen for hgDAF-12 agonist project, confirmation (AID 743051;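 active means mean activation of the triplicate above a set limit carried over from the primary screen, none filed active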); conditions: HEK293 Gal4-LXR luciferase reporter, 24 h; at 6.8 µM; stronger effect = higher value
# [8] = target: Peroxisome proliferator-activated receptor gamma (Homo sapiens) (UniProt P37231); assay: retested PPARg-SRC-2 recruitment enhancers – biochemical, HTS, confirmation (AID 1297; in the data active means activation above about 22%;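 further: 0% = vehicle alone and 100% = reference agonist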); conditions: biochemical SRC-2 recruitment by PPARgamma; at 8 µM; stronger effect = higher value
# Peroxisome proliferator-activated receptor gamma (Homo sapiens), sequence (P37231 whole entry, looked up): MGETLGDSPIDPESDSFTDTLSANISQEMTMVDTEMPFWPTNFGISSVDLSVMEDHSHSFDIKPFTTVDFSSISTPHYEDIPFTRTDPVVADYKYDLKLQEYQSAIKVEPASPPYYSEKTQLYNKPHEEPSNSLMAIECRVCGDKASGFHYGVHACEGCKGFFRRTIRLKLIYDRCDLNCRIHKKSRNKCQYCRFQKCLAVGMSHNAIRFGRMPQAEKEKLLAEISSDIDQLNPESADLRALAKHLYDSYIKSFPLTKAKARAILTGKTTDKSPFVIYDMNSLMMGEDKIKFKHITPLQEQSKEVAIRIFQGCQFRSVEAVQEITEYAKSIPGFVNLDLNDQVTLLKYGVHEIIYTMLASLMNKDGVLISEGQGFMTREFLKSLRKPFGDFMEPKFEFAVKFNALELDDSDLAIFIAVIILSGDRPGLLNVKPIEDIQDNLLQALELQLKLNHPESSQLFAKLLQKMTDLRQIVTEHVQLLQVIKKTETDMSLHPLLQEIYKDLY
# [9] = target: Peroxisome proliferator-activated receptor gamma (Homo sapiens) (UniProt P37231); assay: retest of SRC-1 recruitment enhancers for PPARgamma – biochemical, confirmation (AID 1300; in the data active means activation above about 20%;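 further: 0% = vehicle wells and 100% = reference agonist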); conditions: PPARgamma–SRC-1 coactivator recruitment biochemical assay; at 8 µM; stronger effect = higher value
# [10] = target: Peroxisome proliferator-activated receptor gamma (Homo sapiens) + Nuclear receptor coactivator 3 (Homo sapiens) (UniProt P37231+Q9Y6Q9); assay: agonists promoting SRC-3 binding to PPARgamma – biochemical, confirmation (AID 1301; in the data active means activation above about 24%;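 further: 0% = vehicle wells and 100% = reference agonist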); conditions: biochemical PPARgamma-SRC-3 coactivator recruitment, agonist mode; at 8 µM; stronger effect = higher value
# Peroxisome proliferator-activated receptor gamma (Homo sapiens) + Nuclear receptor coactivator 3 (Homo sapiens), sequence (P37231 whole entry, looked up): as above
# Peroxisome proliferator-activated receptor gamma (Homo sapiens) + Nuclear receptor coactivator 3 (Homo sapiens), sequence (Q9Y6Q9 whole entry, looked up): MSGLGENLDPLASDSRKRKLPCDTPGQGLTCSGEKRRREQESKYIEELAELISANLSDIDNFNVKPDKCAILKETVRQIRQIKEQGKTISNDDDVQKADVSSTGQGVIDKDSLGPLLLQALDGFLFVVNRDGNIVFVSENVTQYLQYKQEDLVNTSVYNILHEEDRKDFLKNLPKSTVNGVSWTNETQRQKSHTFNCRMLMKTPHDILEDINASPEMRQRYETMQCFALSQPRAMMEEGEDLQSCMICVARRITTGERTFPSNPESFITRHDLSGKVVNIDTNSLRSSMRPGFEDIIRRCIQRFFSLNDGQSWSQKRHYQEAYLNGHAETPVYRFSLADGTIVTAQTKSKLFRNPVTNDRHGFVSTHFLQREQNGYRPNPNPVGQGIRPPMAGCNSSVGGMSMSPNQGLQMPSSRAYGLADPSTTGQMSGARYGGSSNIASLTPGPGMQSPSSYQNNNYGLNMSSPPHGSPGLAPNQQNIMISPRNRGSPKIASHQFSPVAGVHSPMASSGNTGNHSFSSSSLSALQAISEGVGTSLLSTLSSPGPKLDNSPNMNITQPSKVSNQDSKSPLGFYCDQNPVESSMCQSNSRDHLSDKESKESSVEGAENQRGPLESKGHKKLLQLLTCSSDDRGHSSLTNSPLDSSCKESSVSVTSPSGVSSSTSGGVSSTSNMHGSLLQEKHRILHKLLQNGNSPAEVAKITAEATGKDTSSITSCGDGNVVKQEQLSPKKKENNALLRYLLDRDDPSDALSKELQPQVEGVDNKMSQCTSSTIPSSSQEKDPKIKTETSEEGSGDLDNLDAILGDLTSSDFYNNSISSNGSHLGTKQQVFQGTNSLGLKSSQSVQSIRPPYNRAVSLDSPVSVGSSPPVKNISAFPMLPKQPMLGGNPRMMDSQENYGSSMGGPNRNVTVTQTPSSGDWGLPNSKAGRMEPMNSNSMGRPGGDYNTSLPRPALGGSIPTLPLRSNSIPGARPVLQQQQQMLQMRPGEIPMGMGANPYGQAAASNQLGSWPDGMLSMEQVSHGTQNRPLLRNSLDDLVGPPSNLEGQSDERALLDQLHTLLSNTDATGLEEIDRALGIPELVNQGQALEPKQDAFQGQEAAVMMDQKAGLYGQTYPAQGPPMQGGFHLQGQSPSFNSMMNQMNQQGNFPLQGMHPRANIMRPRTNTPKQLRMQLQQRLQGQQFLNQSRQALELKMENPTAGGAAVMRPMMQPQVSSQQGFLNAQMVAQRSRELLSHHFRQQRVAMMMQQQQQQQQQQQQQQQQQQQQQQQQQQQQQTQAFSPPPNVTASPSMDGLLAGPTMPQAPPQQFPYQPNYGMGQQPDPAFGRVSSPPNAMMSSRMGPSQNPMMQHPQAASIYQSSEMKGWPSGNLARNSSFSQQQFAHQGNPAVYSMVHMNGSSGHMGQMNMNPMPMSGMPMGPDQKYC
# [11] = target: Galanin receptor type 2 (Homo sapiens) (UniProt O43603); assay: blockers of human galanin receptor 2 – cell-based, confirmation (AID 866; in the data active means inhibition above about 27%;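 further: cells stimulated with galanin at about its EC80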); conditions: GALR2-expressing cells, antagonist mode, at 4 µM, stronger effect = higher value
# Galanin receptor type 2 (Homo sapiens), sequence (O43603 whole entry, looked up): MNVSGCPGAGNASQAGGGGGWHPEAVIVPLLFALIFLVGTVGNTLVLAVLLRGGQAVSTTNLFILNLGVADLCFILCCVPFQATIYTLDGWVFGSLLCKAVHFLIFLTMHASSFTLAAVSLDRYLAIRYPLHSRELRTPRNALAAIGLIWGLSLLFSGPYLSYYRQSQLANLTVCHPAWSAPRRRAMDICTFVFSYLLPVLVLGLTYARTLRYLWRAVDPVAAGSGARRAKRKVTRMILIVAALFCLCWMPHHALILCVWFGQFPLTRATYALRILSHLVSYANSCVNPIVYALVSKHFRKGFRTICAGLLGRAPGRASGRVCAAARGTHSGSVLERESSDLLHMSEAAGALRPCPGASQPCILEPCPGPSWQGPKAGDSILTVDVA
# [12] = nonspecific BLA reporter inhibition – CHO NFAT-bla cells, FRET readout, counter-screen for GALR2 antagonist project, confirmation (AID 867;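 active means inhibition above the mean inhibition across tested compounds plus 3 SD, cut at about 27% in these data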;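 further: 0% = 500 nM thapsigargin stimulated wells and 100% = unstimulated BSA only wells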); conditions: beta-lactamase FRET, thapsigargin-stimulated, at 4.2 µM, stronger effect = higher value
# [13] = target: Serine protease HTRA1 (Homo sapiens) (UniProt Q92743); assay: confirming inhibition of human HTRA1 – biochemical, fluorescence polarization, confirmation (AID 540248;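 active means mean inhibition over three repeats above a set limit taken from the earlier primary screen, cut at about 37% in these data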;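 further: 0% = HTRA1 with DMSO and 100% = wells lacking HTRA1; inhibitors block probe binding so polarization drops and inhibition rises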); conditions: recombinant HTRA1, FP-rhodamine activity-based probe, at 5.96 µM, stronger effect = higher value
# [14] = target: Nuclear receptor coactivator 3 (Homo sapiens) (UniProt Q9Y6Q9); assay: NCOA3 GAL4-fusion reporter inhibition – cell-based, luminescence, quadruplicate, confirmation (AID 588792;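 active means mean inhibition over 43.08%, the solvent-only control mean plus 3 SD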;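 further: 0% = DMSO treated cells and 100% = gossypol at 36 µM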); conditions: HEK293 GAL4-SRC3 luciferase reporter, at 3.6 µM, stronger effect = higher value
# Nuclear receptor coactivator 3 (Homo sapiens), sequence (Q9Y6Q9 whole entry, looked up, the tested form may be a part): as the sequence (Q9Y6Q9 whole entry, looked up) above
# [15] = test system: transactivating tegument protein VP16 (Human herpesvirus 1), Gal4-VP16 luciferase reporter; assay: repression of VP16-driven luciferase reporter – cell-based, luminescence, high throughput, counter-screen for SRC3 inhibitor project (AID 588794; in the data active means inhibition above about 30%); conditions: mammalian cells, at 3.6 µM, stronger effect = higher value
# [16] = VP16-driven transactivation reporter suppression – cell-based, luminescence, HEK293, counter-screen for COUP-TFII antagonist project (AID 687007; in the data active means inhibition above about 13%); conditions: HEK293 Gal4-VP16 luciferase reporter, at 8.5 µM, stronger effect = higher value
# [17] = target: COUP transcription factor 2 (Homo sapiens) (UniProt P24468); assay: retest of COUP-TFII reporter suppressors – cell-based, luciferase reporter, HEK293, triplicate, confirmation (AID 687008;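 active means mean inhibition over three repeats above a set limit taken from the earlier primary screen, cut at about 38% in these data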;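 further: 100% = cells given the luciferase reporter alone without the COUP-TF2 vector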); conditions: HEK293 NGFI-A luciferase reporter, luminescence; at 8.5 µM; stronger effect = higher value
# COUP transcription factor 2 (Homo sapiens), sequence (P24468 whole entry, looked up): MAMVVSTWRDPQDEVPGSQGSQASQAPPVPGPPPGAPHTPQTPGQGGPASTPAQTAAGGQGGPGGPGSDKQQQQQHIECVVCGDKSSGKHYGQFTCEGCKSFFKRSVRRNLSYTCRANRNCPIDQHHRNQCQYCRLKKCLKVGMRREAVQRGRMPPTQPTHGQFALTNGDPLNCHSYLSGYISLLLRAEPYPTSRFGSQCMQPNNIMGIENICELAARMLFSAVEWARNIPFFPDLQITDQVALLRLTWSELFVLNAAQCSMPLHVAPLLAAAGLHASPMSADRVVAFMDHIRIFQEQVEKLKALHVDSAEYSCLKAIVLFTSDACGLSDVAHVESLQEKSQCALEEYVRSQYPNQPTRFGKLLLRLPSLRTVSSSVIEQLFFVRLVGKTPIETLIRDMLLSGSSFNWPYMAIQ
structure (smiles),measurement,setting,value
COc1ccc(NS(=O)(=O)c2ccc(NC(C)=O)cc2)cc1OC,inhibition,[1],26.4%
same,inhibition,[2],5.93%
same,inhibition,[3],17.1% (active)
Cc1cc(NC(=O)c2cc(-c3cccs3)on2)nn1Cc1ccc(Cl)cc1,inhibition,[1],46.6% (active)
same,inhibition,[2],8.43%
same,inhibition,[3],0.57%
CCc1ccc2oc(-c3ccc(N)cc3)nc2c1,inhibition,[1],36.1%
same,inhibition,[2],13.1% (active)
same,inhibition,[3],-84.8%
same,activation,[4],1.54%
same,activation,[5],10.2% (active)
same,activation,[6],18.3% (active)
same,activation,[7],1.35%
NC(=O)CSc1oc(-c2cccs2)nc1S(=O)(=O)c1ccccc1,activation,[8],40.9% (active)
same,activation,[9],34.8% (active)
same,activation,[10],26.5% (active)
O=C(Nc1ccn(Cc2ccccc2)n1)c1n[nH]c([N+](=O)[O-])c1Cl,inhibition,[1],12.7%
same,inhibition,[2],-0.1%
same,inhibition,[3],-63.1%
same,activation,[6],11.6% (active)
same,activation,[7],0.82%
Cc1csc(SCC(=O)Nc2sccc2C#N)n1,inhibition,[1],7.4%
same,inhibition,[2],-23.8%
same,inhibition,[3],-80.2%
same,activation,[4],1.59%
same,activation,[5],10.3% (active)
c1ccc2[nH]c(-c3nc4ccccc4[nH]3)nc2c1,inhibition,[11],21.3%
same,inhibition,[12],8.39%
same,inhibition,[1],5.87%
same,inhibition,[2],-30%
same,inhibition,[3],-97.2%
same,inhibition,[13],58.4% (active)
same,activation,[4],1.09%
same,activation,[5],4.57%
CC(C)(CNC(=O)c1ccc(Cl)c(S(=O)(=O)N2CCc3ccccc3C2)c1)N1CCOCC1,inhibition,[1],57.1% (active)
same,inhibition,[2],13.4% (active)
same,inhibition,[3],9%
same,inhibition,[14],7.77%
same,inhibition,[15],32.8% (active)
same,inhibition,[16],0.6%
same,inhibition,[17],38.9% (active)
